Measured values reported in the supplement of paper PMC6555819.

Key:
Experiment in all cases: PBM binding z-score (relative to random genomic background probes); higher = stronger binding; sequences stand for … in GC…GCGATTGACAGCGTAGAATGAAGG
[1] = test system: PPARg:RXRa DBDmut IVT, anti-RXR (DBD mutation: RXRa K156A/R161A, NR concentration 270 nM, RXRa partner concentration 90 nM)
How it was run: (§1)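 Binding z-scores take random background probes as their reference. They come from custom Agilent 4×180K protein-binding microarrays incubated 1 h with ligand-free nuclear receptor dimers, with antibodies against each partner (one per run) detecting binding. Scanned fluorescence was regression-normalized.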

[2] = test system: PPARg:RXRa IVT, anti-PPARg (NR concentration 270 nM, RXRa partner concentration 90 nM)
How it was run: as §1

[3] = test system: PPARg DBDmut:RXRa IVT, anti-PPARg (DBD mutation: PPARg1 K132A/R137A, NR concentration 270 nM, RXRa partner concentration 90 nM)
How it was run: as §1

[4] = test system: PPARg DBDmut IVT, anti-PPARg (DBD mutation: PPARg1 K132A/R137A, NR concentration 270 nM)
How it was run: as §1

[5] = test system: PPARg homodimer (NR concentration 180 nM)
How it was run: as §1

[6] = test system: PXR:RXRa (NR concentration 270 nM, RXRa partner concentration 90 nM)
How it was run: as §1

[7] = test system: PXR homodimer (NR concentration 270 nM)
How it was run: as §1

[8] = test system: RARa:RXR (NR concentration 270 nM, RXRa partner concentration 90 nM)
How it was run: as §1

[9] = test system: RARa homodimer (NR concentration 270 nM)
How it was run: as §1

[10] = test system: RARb:RXRa (NR concentration 270 nM, RXRa partner concentration 90 nM)
How it was run: as §1

[11] = test system: RARb homodimer (NR concentration 270 nM)
How it was run: as §1

[12] = test system: RARg:RXRa (NR concentration 270 nM, RXRa partner concentration 90 nM)
How it was run: as §1

[13] = test system: RARg homodimer (NR concentration 270 nM)
How it was run: as §1

[14] = test system: RXRa DBDmut IVT, anti-RXR (DBD mutation: RXRa K156A/R161A, NR concentration 90 nM)
How it was run: as §1

[15] = test system: RXRa homodimer (NR concentration 180 nM)
How it was run: as §1

[16] = test system: THRa:RXRa (NR concentration 90 nM, RXRa partner concentration 90 nM)
How it was run: as §1

[17] = test system: THRa homodimer (NR concentration 90 nM)
How it was run: as §1

[18] = test system: VDR:RXRa (NR concentration 270 nM, RXRa partner concentration 90 nM)
How it was run: as §1

[19] = test system: VDR homodimer (NR concentration 270 nM)
How it was run: as §1

| Sequence | PBM binding z-score [1] | PBM binding z-score [2] | PBM binding z-score [3] | PBM binding z-score [4] | PBM binding z-score [5] | PBM binding z-score [6] | PBM binding z-score [7] | PBM binding z-score [8] | PBM binding z-score [9] | PBM binding z-score [10] | PBM binding z-score [11] | PBM binding z-score [12] | PBM binding z-score [13] | PBM binding z-score [14] | PBM binding z-score [15] | PBM binding z-score [16] | PBM binding z-score [17] | PBM binding z-score [18] | PBM binding z-score [19] |
| --- | --- | --- | --- | --- | --- | --- | --- | --- | --- | --- | --- | --- | --- | --- | --- | --- | --- | --- | --- |
| TCTAGTTGCTCACGGAGGTCACACACGACGGGTA | 1.58 | 2.24 | 0.833 | 0.565 | 2.53 | 4 | 0.832 | 4.2 | 0.559 | 3.25 | 4.16 | 4.02 | 3.73 | 1.11 | 4.32 | 3.46 | 2.22 | 3.64 | 2.06 |
| TCTTGTAGTTCAGCAGGTTAAGAAAGCTGGCCAA | 1.37 | 0.541 | -0.927 | 0.25 | 0.434 | 0.887 | 0.352 | 1.18 | 0.277 | 1.76 | 1.53 | 1.8 | 1.25 | 1.53 | 1.12 | 0.683 | 0.0556 | 1.78 | 0.942 |
| TCTAGCAGGCCTGAGGGTCACTCAAGAGGTACGG | 0.475 | -0.212 | -2.08 | -1.13 | 0.706 | 1.92 | -0.465 | 2.85 | -0.571 | 2.12 | 2.52 | 2.29 | 1.53 | 0.198 | 2.59 | 1.75 | -0.278 | 1.9 | 0.36 |
| GATACAGGGTCAGCTAGAGGCGAGAGTATGGAAA | 1.45 | 2.17 | -0.6 | -0.459 | 1.77 | 2.25 | -0.498 | 3.52 | 0.0279 | 4.1 | 2.7 | 5.04 | 4.34 | 1.57 | 4.51 | 2.79 | 0.319 | 2.6 | 0.871 |
| GCTCGGAGGACAAGGTCAGAGTTTTGTCCGTAGA | 0.207 | 0.996 | -0.873 | -1.18 | 0.43 | 1.95 | 0.373 | 2.23 | -0.47 | 3.46 | 3.25 | 3.1 | 3.94 | 0.706 | 2.55 | 3.11 | 1.72 | 1.65 | 0.974 |
| TCTGCTAGGTCACTTGGTCAGCTAACGAGCTGCC | 4.06 | 4.55 | 2.55 | 1.22 | 0.811 | 0.889 | -0.812 | 1.93 | -0.792 | 3.81 | 3.07 | 4.03 | 4.52 | 1.54 | 2.41 | 2.58 | 0.574 | 1.3 | 0.129 |
| TAGCCTAGGTCATTCAGGGACCAGTATAGAAAGC | 0.873 | 2.72 | 0.102 | -0.132 | 0.904 | 1.67 | -0.229 | 2.18 | -0.017 | 3.57 | 2.63 | 3.94 | 4.11 | 1.43 | 2.72 | 4.26 | 0.615 | 2.57 | 1.19 |
| CATACATGGTCAGCTAGGCCAGAGTAGGGACGGC | -0.304 | 0.125 | 0.136 | -0.418 | -0.795 | -0.724 | -0.583 | -0.808 | 0.055 | 0.8 | 0.263 | 0.156 | 0.731 | -0.604 | 0.103 | -0.289 | -0.393 | -0.459 | -1.02 |
